Assay outcomes (PubChem)
FMDV inh = antivirals against foot and mouth disease virus | FMDV antiviral cell-based qHTS | Potency, µM (series often up to 57.9 µM), without a hit: at the highest dose activity change, negative = inhibition, actives largely listed as inhibitors | 410,000 compounds, 1.2% hits; calls by dose curve; tested in HEK293T cells; also: read-out not given here; potency is read from the fitted curve at half-maximal effect; % is scaled to controls: 0 for no effect and ±100 for the full control effect; nearly all actives have a fitted effect of over 45% in size
Cycloheximide cs = counter-screen hit for Shiga toxin inhibitors, cycloheximide. max response, %. 300,000 compounds, 12% hits. cell reporter, cycloheximide protein synthesis inhibition counterscreen. AID 2314; in the data active = max response mostly above about 13%, no sharp cut-off; inactive = mostly below about 14%; also: read at 38.3 µM for the half of the compounds with a filed dose; 0% is about no effect
Shiga inhibitor = Shiga toxin inhibition; Vero cells, Shiga toxin protein synthesis inhibition reporter; inhibition, % at 38.7 µM; 290,000 compounds, 9.2% hits; in the data active = inhibition mostly above about 28%, no sharp cut-off; inactive = mostly below about 43%; also: 0% is about no effect
Sm TGR inh = S. mansoni TGR enzyme inhibition | Q962Y6 | purified TGR, DTNB reduction, TNB absorbance 405 nm | Potency, µM (series often up to 114 µM), inactives show top-dose activity change, negative = inhibition, hits mostly inhibitors | 360,000 compounds, 3% hits; active = well fitted inhibition curve with a large enough effect; inconclusive = small, poorly fitted or top-dose-only effect; inactive = no such curve, though single readings can be large or run the other way; also: potency is read from the fitted curve at half-maximal effect; % is scaled to controls: 0 for no effect and ±100 for the full control effect; nearly all actives have a fitted effect of over 60% in size
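Kinetic colorimetric format: TGR-catalysed, NADPH-driven DTNB reduction monitored via TNB absorbance. Enzyme dispensed at 20 nM; compound exposure 15 min at room temperature before reaction start.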
* = called active by the depositor; i = inactive; ? = inconclusive; . = no result given; + = active, no number; [ ] = dose if it differs, or a comment. Sampled rows, rich in hits. Any-hit rate of the full collection: about 12%.

SMILES | FMDV inh | Cycloheximide cs | Shiga inhibitor | Sm TGR inh
CCOC(=O)c1c(C)[nH]c(CCC(=O)NC(C)c2ccccc2)c1C (stereo not given) | -5.1% | . | . | -0.5%
CC1(CCc2ccccc2)NC(=S)N(c2ccccc2)N1 (stereo not given) | -1.6% | 39.7* | 42.4* | -6.4%
CCOC(=O)c1ccc(NS(=O)(=O)c2cn(C)c(C)n2)cc1 | -7.7% | . | . | 3.6%
O=C(Nc1cccc(C(F)(F)F)c1)c1cc[n+]([O-])cc1 | -5.7% | -0.8 | -5.0 | -3.9%
NC(=O)COC(=O)c1ccc(-c2ccccc2)cc1 | 22.5% | 17.4* | 64.0* | -2.5%
CCS(=O)(=O)N1Cc2ccccc2CC1C(=O)Nc1ccc(OC)cc1 (stereo not given) | 18.0% | 35.2* | 47.5 | -20.3%
CCOC(=O)C(Cc1ccnc2ccccc12)=NO | -29.8% | . | . | .
Cc1noc2ncnc(N3CCN(c4ccccc4F)CC3)c12 | ? | . | . | 3.1%
Cc1ccc(Cl)cc1NC(=O)C1CCCN(S(=O)(=O)c2c(C)noc2C)C1 (stereo not given) | ? | 31.9 | 19.3 | 5.0%
COc1cccc(NC(=O)CCc2nc(-c3ccccc3F)no2)c1 | 0.0% | 16.8* | 13.1 | -9.1%
COC(=O)Cc1ccc(OCc2ccc(Cl)nc2)cc1 | 12.9% | 37.4* | 51.7* | 91.7%
Cc1ccc(C(=O)Nc2c(C(=O)NCc3ccc(Cl)cc3)sc3nc(C)cc(C)c23)cc1 | -22.5% | . | . | -13.6%
COc1ccc(/C=N\Nc2ccc([N+](=O)[O-])cc2)c(C(=O)O)c1OC | -10.3% | -2.1 | -4.6 | 11.3%
CCCC(=O)Nc1nnc(/C=C/c2ccc(OC)cc2)s1 | 25.8% | 19.1* | 21.5 | -0.3%
N/C(=N\OC(=O)Cc1ccccc1)c1ccncc1 | -4.1% | 1.5 | 31.6 | 0.0%
Cc1csc(SCC(=O)Nc2sccc2C(N)=O)n1 | 21.7% | 36.3* | 67.9* | -8.3%
Cc1ccc(-c2nc(CS(=O)(=O)CC(=O)N3CCOCC3)c(C)o2)cc1 | -24.7% | -3.6 | -0.2 | -34.9%
COc1cccc(-n2cnc3sc(C)c(C)c3c2=O)c1 | -10.7% | 28.6* | + | 2.1%
COc1ccc([N+](=O)[O-])cc1NC(=O)C(C)OC(=O)Cc1ccc(OC)c(OC)c1 (stereo not given) | -24.6% | . | . | .
N#Cc1nc(-c2ccc(COc3ccc(Cl)cc3)o2)oc1N1CCCCC1 | ? | . | . | -1.7%
O=C(CN1Cc2ccccc2C1=O)Nc1ccc2c(c1)OCCO2 | 27.6% | 83.0* | 85.4* | 0.8%
CCN(CC)S(=O)(=O)c1ccc(NC(=O)CN(c2ccccc2)S(=O)(=O)N(C)C)cc1 | -23.2% | . | . | 11.4%
CC(C)CSc1oc(-c2ccco2)nc1S(=O)(=O)c1ccc(Br)cc1 | 4.6% | . | . | -18.2%
Oc1ccc(-c2cnns2)c(O)c1 | -18.9% | -1.9 | -3.9 | 79.4µM*
Cc1ccc(CNC(=O)c2c(-c3ccccc3Cl)noc2C)o1 | -23.1% | . | . | ?
SMILES | FMDV inh | Cycloheximide cs | Shiga inhibitor | Sm TGR inh
O=C(CSc1nc2c([nH]c3ccccc32)c(=O)n1-c1ccccc1)N1CCCCC1 | -3.3% | . | . | 0.6%
CC(C)CN1C(=O)c2ccc(NC(=O)C3CC3)cc2C1=O | 17.7% | -4.1 | -5.8 | -1.5%
O=C(CN1C(=O)c2ccccc2S1(=O)=O)c1ccc2c(c1)OCCCO2 | 3.16µM* | -10.9 | -26.5 | 0.0%
Cc1ccc(Nc2c(-c3ccccn3)nc3ccc(Br)cn23)cc1 | -20.8% | . | . | 4.8%
Cc1ccc2[nH]c3c(c2c1)CCc1cn[nH]c1-3 | 43.1% | 25.2* | 27.9* | ?
O=C(CCc1nnc(-c2ccc(-c3ccccc3)cc2)o1)NCCc1ccccn1 | -15.6% | 17.8* | 58.7 | 2.2%
COCC(=O)Nc1cccc(Br)c1 | 20.2% | 0.6 | 42.8 | -5.6%
O=C(NC(=S)NC1CCCCC1)c1ccccc1 | 85.7% | 48.0* | 99.5* | 1µM*
Cc1cc(C)n(Cc2ccc(Cl)cc2Cl)c(=O)c1S(=O)(=O)c1ccccc1 | -18.1% | 10.9* | 7.9 | 9.7%
Cn1c(=O)n(C)c2cc(N3CCCCC3)c(NC(=O)c3ccc(C(C)(C)C)cc3)cc21 | ? | . | . | -4.2%
Cc1ccc2ccc(C(Nc3ccccc3)c3ccccc3)c(O)c2n1 (stereo not given) | -10.3% | . | . | .
Cc1ccc(CNC(=O)CCC2CCCN(C(=O)CCC(F)(F)F)C2)o1 (stereo not given) | 2.5% | -2.8 | -2.4 | 12.6µM*
C=CCNC(=O)c1cc2c(=O)n3ccccc3nc2s1 | 50.4% | 33.7* | 72.3* | -21.4%
CCOc1cc(-c2nnc(SCC(=O)Nc3ccc(F)c(F)c3)nc2-c2ccc(OC)c(OCC)c2)ccc1OC | -28.7% | . | . | -17.5%
Cn1c(=O)c(C(=O)CN2CCc3ccccc32)c(N)n(Cc2ccccc2)c1=O | -20.1% | -1.2 | -10.1 | 3.0%
Cc1cc(S(=O)(=O)Nc2ccc(-c3ccc(N4CCCCCC4)nn3)cc2)c(C)cc1Cl | 52.3% | . | . | 7.5%
Cn1c(=NC(=O)CN2C(=O)C3CC=CCC3C2=O)sc2ccccc21 (stereo not given) | 18.3% | 24.5 | 24.5 | 1.5%
N#C/C(C(=O)N1CCCCC1)=C1/N=C(N)c2ccccc21 | 47.6% | 15.8* | 37.2 | 0.7%
COc1ccc(OC)c(NC(=O)N2CCN(S(=O)(=O)c3ccc4c(ccn4C)c3)CC2)c1 | -17.1% | . | . | -3.0%
Cc1cccc(-c2nc(CS(=O)CC(=O)NCC3CCCO3)c(C)o2)c1 (stereo not given) | -17.4% | -0.8 | 0.6 | 28.2µM*
O/N=C/c1cn(-c2ccccc2)nc1-c1ccccc1 | 3.8% | 13.8* | 12.5 | 0.9%
O=c1cc(-c2ccccc2)oc2cccc(O)c12 | 38.9% | . | . | .
CC1CCCCN1C(=S)NC(=O)c1ccco1 (stereo not given) | 1.1% | . | . | -18.6%
COc1ccc(Br)cc1CNC(=O)Cn1nc(C)n2c(cc3cc(F)ccc32)c1=O | -15.9% | . | . | 2.8%
OCCN1CCN(Cc2ccc3c(c2)CN(Cc2cccn2-c2ccccn2)CCO3)CC1 | -11.8% | . | . | .
SMILES | FMDV inh | Cycloheximide cs | Shiga inhibitor | Sm TGR inh
CCOc1cc(C(=O)NCc2nc(-c3cccc(C)c3)no2)cc(OCC)c1OCC | 0.4% | . | . | 1.0%
Cc1ccc2c(C(=O)CN3CCCCC3)c(C)[nH]c2c1 | 0.8% | -1.1 | -14.9 | 20µM*
CC(C)(C)NC(=O)COC(=O)c1ccc(O)cc1 | 19.0% | 17.4* | 18.9 | 0.0%
COn1c(C)c(C)c2c3nonc3ccc21 | -3.5% | 0.6 | -4.3 | 20µM*
Cc1cccn2c(Nc3ccc4c(c3)OCCO4)c(-c3ccc(Br)o3)nc12 | 15.9% | . | . | -21.4%
Cc1cccc(/C(N)=N/OC(=O)Cc2cccs2)c1 | 73.6% | 68.4* | 96.4* | 4.9%
COc1ccc(-c2noc(-c3cc(Cl)ccc3Cl)n2)cc1OC | . | -3.0 | -8.9 | -5.9%
CN1/C(=C\C(=O)c2cccs2)Sc2ccccc21 | 0.0% | 39.4* | 89.7* | -30.4%
C/C(=N\NC(=O)c1cccc(S(=O)(=O)N2CCOCC2)c1)c1cc2ccccc2o1 | -5.0% | -5.0 | -7.1 | -1.0%
